Source: PubChem BioAssay

Key:
[1] = test system: Human papillomavirus type 1a protein E7 (residues 44-93); test: HPV1a E7 fragment binders on microarrays, primary screen, biochemical, small-molecule microarray, residues 44-93, 635 nm fluorescence (AID 1108); details: small-molecule microarray binding, fluorescence 635 nm; higher = more signal;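 further: E7 fragment applied at 1 µg/mL in TBST for 1 h at 4 C; score combines spot fluorescence with its signal to noise ratio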
[2] = modulators of HCV replicon luciferase signal, primary screen, HCV replication inhibitor project, Huh7 cells, luciferase reporter (AID 1109); details: 48 h, higher = more signal;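 further: huh7 hepatoma cells harbouring a luciferase neomycin HCV replicon reporter; luciferase luminescence as measure of HCV replicon replication; test concentration not given here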
[3] = molecular target: Left-right determination factor 2 (Homo sapiens) (UniProt O00292); test: LEFTY2 binders on small-molecule microarrays, primary screen, biochemical, small-molecule microarray, 635 nm fluorescence scan (AID 1110); details: LEFTY2 binding, higher = more signal
[4] = molecular target: Calmodulin-1 (Homo sapiens) (UniProt P0DP23); test: CALM1 binders on microarrays, EGTA buffer, profiling panel, biochemical, small-molecule microarray, Cy5-labelled CALM1 (AID 1111); details: Cy5-CALM1 binding fluorescence, higher = more signal;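 further: labelled calmodulin applied in Tris saline Tween buffer holding calcium plus EGTA and DTT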
[5] = molecular target: Calmodulin-1 (Homo sapiens) (UniProt P0DP23); test: calcium-bound CALM1 binders on microarrays, profiling panel, artefact control for SMM control-protein annotation, biochemical, small-molecule microarray, Cy5-labelled CALM1, plus calcium (AID 1112); details: Cy5-CALM1 binding fluorescence, higher = more signal;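 further: score merges spot fluorescence with signal to noise from triplicate slides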
[6] = small-molecule microarray binders of probe aWnt5a, primary screen, biochemical, biotinylated probe, 635/667 nm fluorescence (AID 1113); details: higher = more signal;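 further: score merges 667 nm fluorescence intensity with signal-to-noise per printed feature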
[7] = small-molecule microarray binders of probe aShh, primary screen, biochemical, biotinylated probe, 635/667 nm fluorescence (AID 1114); details: higher = more signal;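 further: probe is biotin-labelled aShh protein from a stem cell growth factor screen; measures binding of labelled protein to compounds printed on the slide; score merges feature fluorescence at 667 nm with signal-to-noise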
[8] = small-molecule microarray binders of probe aNog, primary screen, biochemical, biotinylated probe, 635/667 nm fluorescence (AID 1115); details: higher = more signal;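 further: probe is biotinylated aNog protein used at 0.15 µg/mL for 1 h at 4 C; z-score combines 667 nm fluorescence of each spot with its signal to noise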
[9] = molecular target: Torsin-1A-interacting protein 1 (Homo sapiens) (UniProt Q5JTV8); test: LAP1 binders from COS7 cell lysate, primary screen, small-molecule microarray, 635/667 nm fluorescence (AID 1116); details: COS7-hLAP1 lysate binding, 635 nm fluorescence, higher = more signal
[10] = molecular target: Alpha-bungarotoxin (Bungarus multicinctus) (UniProt P60615); test: alpha-bungarotoxin binders on microarray, profiling panel, artefact control for SMM control protein annotation, biochemical, small-molecule microarray, Alexa647 label, 635/667 nm fluorescence (AID 1117); details: alpha-BTX-A647 binding fluorescence, higher = more signal
Chain of Alpha-bungarotoxin (Bungarus multicinctus) (P60615 whole entry, looked up): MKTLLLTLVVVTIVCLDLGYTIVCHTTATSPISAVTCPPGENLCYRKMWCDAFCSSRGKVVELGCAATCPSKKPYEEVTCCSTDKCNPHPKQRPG

Chain of Torsin-1A-interacting protein 1 (Homo sapiens) (Q5JTV8 whole entry, looked up): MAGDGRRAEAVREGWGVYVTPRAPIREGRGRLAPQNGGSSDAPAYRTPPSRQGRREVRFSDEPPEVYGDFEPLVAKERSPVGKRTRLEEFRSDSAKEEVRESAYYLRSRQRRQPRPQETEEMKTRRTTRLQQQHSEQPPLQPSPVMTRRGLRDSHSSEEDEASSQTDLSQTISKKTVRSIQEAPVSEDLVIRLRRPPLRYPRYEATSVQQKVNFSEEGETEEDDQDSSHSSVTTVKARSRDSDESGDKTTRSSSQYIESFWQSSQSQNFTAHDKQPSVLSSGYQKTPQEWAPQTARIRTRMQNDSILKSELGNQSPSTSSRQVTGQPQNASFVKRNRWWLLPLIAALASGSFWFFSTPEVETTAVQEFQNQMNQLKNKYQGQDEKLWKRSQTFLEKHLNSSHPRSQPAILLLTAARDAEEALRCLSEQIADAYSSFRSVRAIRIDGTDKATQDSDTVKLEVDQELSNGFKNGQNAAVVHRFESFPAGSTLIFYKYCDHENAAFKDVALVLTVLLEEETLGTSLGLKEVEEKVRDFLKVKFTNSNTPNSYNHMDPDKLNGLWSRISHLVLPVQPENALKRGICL
Chain of Left-right determination factor 2 (Homo sapiens) (O00292 whole entry, looked up): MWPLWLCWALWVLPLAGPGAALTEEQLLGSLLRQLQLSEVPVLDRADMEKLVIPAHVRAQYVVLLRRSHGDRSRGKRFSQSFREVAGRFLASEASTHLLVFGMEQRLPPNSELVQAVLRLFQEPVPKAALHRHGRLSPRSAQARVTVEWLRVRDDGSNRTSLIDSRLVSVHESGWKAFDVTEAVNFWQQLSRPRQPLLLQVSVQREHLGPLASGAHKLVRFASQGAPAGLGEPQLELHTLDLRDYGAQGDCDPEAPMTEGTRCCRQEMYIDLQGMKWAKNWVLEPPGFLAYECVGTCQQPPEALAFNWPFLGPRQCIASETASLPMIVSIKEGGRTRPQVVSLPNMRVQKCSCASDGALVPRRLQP

Structure (SMILES)	composite z-score [1]	z-score [2]	composite z-score [3]	composite z-score [4]	composite z-score [5]	composite z-score [6]	composite z-score [7]	composite z-score [8]	composite z-score [9]	composite z-score [10]
O=C1O[C@@H](c2ccccc2)[C@@H](c2ccccc2)N2[C@@H](c3ccc(OCCO)cc3)[C@]3(C(=O)Nc4ccccc43)[C@@H](C(=O)Nc3nc4ccccc4s3)[C@H]12	1.44	-2.66	1.05	1.67	0.241	0.105	0.171	1.27	1.5	1.78
[N-]=[N+]=NCc1ccccc1C[C@@]1(C(=O)NCC(O)CO)N=C(c2ccc(OCCCO)cc2)O[C@@H]1c1ccccc1CN=[N+]=[N-] (stereo not given in full)	1.06	-1.73	-0.88	2.11	0.876	0.0219	0.269	2.29	2.01	1.5
Cc1cc(C)c(C(O)C2C=CC3C(=O)N(C)C(=O)C3N2Nc2ccccc2)c(C)c1 (stereo not given)	-0.7	0.228	0.627	1.16	-0.0299	0.881	0.365	1.45	1.23	0.821
CCOC(=O)C1=CC[C@@H](c2ccccc2Cl)N(S(=O)(=O)c2ccc(C)cc2)C1	0.948	-2.7	-0.462	1.52	0.784	-0.117	-0.167	1.25	1.56	0.407
N#Cc1ccc(NN2C(C(O)C3CCCCC3)C=CC3C(=O)N(c4ccccc4)C(=O)C32)cc1 (stereo not given)	1.48	-0.785	0.0137	1.82	0.779	0.0859	0.294	1.32	-0.102	1.09
CN1CCC(CCCO)=CC1c1ccc(CN2CCCC2)cc1 (stereo not given)	1.25	-1.94	1.3	-0.561	-0.938	0.0215	0.441	0.215	1.49	1.34
COC(=O)C(CC#Cc1ccc2c(c1)[C@]1(C(=O)N2)[C@H](C(=O)NC[C@H](O)c2ccccc2)[C@H]2C(=O)O[C@H](c3ccccc3)[C@H](c3ccccc3)N2[C@@H]1c1ccc(OCCO)cc1)C(=O)OC	1.45	-1.95	0.696	1.5	1.1	0.174	0.986	0.945	0.053	2.23
N#Cc1ccc(NN2C(C(O)c3cccs3)C=CC3C(=O)N(c4ccccc4)C(=O)C32)cc1 (stereo not given)	0.809	-0.0582	0.268	0.41	0.314	0.0709	-0.0977	1.43	1.52	0.122
O=C1OCC=C[C@H]2OC34C=CCN(c5ccc6ccccc6c5)C(=O)[C@H]3N(CCCO)C(=O)[C@@H]4[C@@H]12 (stereo not given in full)	-0.522	-0.805	-0.842	-0.0892	0.172	-0.124	-0.15	0.135	0.208	-0.871
CCCN1C(=O)[C@]2(COC(c3ccc(OCCCO)cc3)=N2)Cc2ccccc21	0.147	0.0172	-0.196	1.11	0.599	-0.0462	0.118	0.705	0.39	1.03
O=C1O[C@@H](c2ccccc2)[C@@H](c2ccccc2)N2[C@@H](c3ccccc3OCCO)[C@]3(C(=O)Nc4ccc(C#CC5(O)CCCCCC5)cc43)[C@@H](C(=O)Nc3nc4ccccc4s3)[C@H]12	1.38	-3.09	0.628	0.688	0.226	-0.0495	-0.0685	-0.0065	0.367	0.744
CC(C)N1C(=O)c2ccccc2[C@@H](C(=O)NCCCN(C)C)[C@@H]1c1ccc(CO)cc1	-1	0.19	-0.89	0.341	0.0647	0.026	-0.367	0.707	0.64	0.684
CC(C)N1CC=CC23O[C@@H]4C=CCOC(=O)[C@@H]4[C@H]2C(=O)N(CCO)[C@@H]3C1=O (stereo not given in full)	0.723	-0.0497	-1.65	-0.248	0.641	-0.206	-0.11	-0.178	0.0566	-1.15
C=CCC(OC(C)=O)[C@@H]1[C@@H](N(Cc2ccc(-c3ccccc3)cc2)C(=O)Cc2ccc(F)cc2)c2cc(OCCCO)ccc2N1C(=O)c1ccc2ccccc2n1 (stereo not given in full)	-0.689	-0.213	-0.456	0.168	0.72	-0.0125	-0.206	-0.395	0.79	0.414
C=C[C@H](COC(C)=O)N(Cc1ccc(OC(C)=O)c(OC)c1)S(=O)(=O)c1ccc(Br)cc1	1.29	-0.0847	0.461	1.05	0.267	0.0479	-0.291	-0.407	0.788	0.998
C=C(COC)C(=O)CC[C@H](OC(C)=O)c1cccc(OCCO)c1	-0.76	-0.574	-0.729	-0.779	-0.773	-0.124	0.111	-0.0428	0.8	1.24
CC(C)C(=C=CC[C@H](O)c1cccc(OCCO)c1)C[C@H](O)COCc1ccccc1	0.0677	-0.285	-0.0641	-0.53	-0.981	-0.096	0.0062	0.0308	1.14	0.0589
COCCOC(=O)N1C(=O)[C@@]2(c3cc(C#CCNC(N)=O)ccc31)[C@H](C(=O)N1CCN(c3ncccn3)CC1)[C@H]1C(=O)O[C@H](c3ccccc3)[C@H](c3ccccc3)N1[C@@H]2c1ccccc1OCCO	1.38	-1.05	0.877	0.97	0.264	0.0375	0.175	-0.319	0.82	0.904
NCCCCCNC(=O)[C@H]1C[C@H]2C(=O)NCC(=O)N2[C@H]1c1cccc(OCCO)c1	1.34	-0.786	0.296	0.828	0.8	-0.157	0.158	-0.324	0.86	1.51
O=C1O[C@H](c2ccccc2)[C@H](c2ccccc2)N2[C@H]1[C@@H](C(=O)O)[C@]1(C(=O)Nc3ccc(C#CC4=CCCCC4)cc31)[C@H]2c1ccc(OCCO)cc1	1.22	-1.69	0.659	0.447	0.166	0.055	-0.304	1.17	1.09	2.81
O=C1C2C=CC(C(O)c3ccc(B(O)O)cc3)N(Nc3ccccc3)C2C(=O)N1c1ccccc1 (stereo not given)	0.0036	-1.49	-0.158	0.883	0.665	-0.0944	0.151	0.162	0.949	0.402
COc1ccc([Si](C)(C)[C@@H]2[C@@H](CC(=O)N3CCC[C@H]3CO)O[C@]3(C(=O)N(C)c4c(Br)cc(C)cc43)[C@H]2C)cc1	1.28	-2.05	0.396	0.207	0.0431	0.0219	-0.0035	-0.229	0.948	0.338
COCCCNC(=O)[C@@]1(CCC(=O)OC(C)(C)C)N=C(c2ccc(OCCCO)cc2)O[C@H]1c1ccccc1CN=[N+]=[N-]	1.49	0.43	-0.139	1.39	0.854	0.112	0.0898	1.36	2.28	2.19
CC(=CC1CCCCC1)[C@@H](NC(=O)c1ccc(C(F)(F)F)cc1)c1ccc(-c2ccccc2)cc1	-0.778	-1.04	-0.886	0.605	0.636	-0.0735	0.151	0.506	-0.204	0.48
